Results: PMC5540273 (PLoS ONE, 2017)

What was measured:
Conditions in all cases: concentration: 1 μM, replicates: in singlicate; n = 1
YANK1 = tested on: T1, YANK1
T1 construct: gene STK32A

YANK2 = tested on: T2, YANK2
T2 construct: gene STK32B

YANK3 = tested on: T3, YANK3
T3 construct: gene STK32C

YES = tested on: T4, YES
T4 construct: gene YES1

YSK1 = tested on: T5, YSK1
T5 construct: gene STK25

YSK4 = tested on: T6, YSK4
T6 construct: gene MAP3K19

ZAK = tested on: ZAK
ZAP70 = tested on: ZAP70
p38-alpha = tested on: T7, p38-alpha
T7 construct: gene MAPK14

p38-beta = tested on: T8, p38-beta
T8 construct: gene MAPK11
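Further: KINOMEscan kinase panel screen.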

## Nc1ncnc2c1ncn2-c1cccc(F)c1 [SKF-97560]
YANK1
  %Inh: 17%
YANK2
  %Inh: 0%
YANK3
  %Inh: 0%
YES
  %Inh: 16%
YSK1
  %Inh: 0%
YSK4
  %Inh: 40%
ZAK
  %Inh: 26%
ZAP70
  %Inh: 21%
p38-alpha
  %Inh: 0%
p38-beta
  %Inh: 0%

## CCC(=O)c1c(-c2ccccc2)c2cc(Cl)ccc2c(=O)n1Cc1cc(S(C)(=O)=O)n(CCC(C)(C)O)n1
YANK1
  %Inh: 19%
YANK2
  %Inh: 13%
YANK3
  %Inh: 23%
YES
  %Inh: 0%
YSK1
  %Inh: 0%
YSK4
  %Inh: 0%
ZAK
  %Inh: 27%
ZAP70
  %Inh: 3%
p38-alpha
  %Inh: 16%
p38-beta
  %Inh: 6%

## Cc1ccccc1COc1cc(-n2cnc3cc(Cl)ccc32)sc1C(N)=O [GW813349]
YANK1
  %Inh: 14%
YANK2
  %Inh: 2%
YANK3
  %Inh: 35%
YES
  %Inh: 0%
YSK1
  %Inh: 0%
YSK4
  %Inh: 10%
ZAK
  %Inh: 0%
ZAP70
  %Inh: 19%
p38-alpha
  %Inh: 0%
p38-beta
  %Inh: 5%

## Cc1ccc(-c2ccc3c(ccc4sc5c(c43)NC[C@@H](C)N=C5N(C)C)n2)cn1
YANK1
  %Inh: 0%
YANK2
  %Inh: 0%
YANK3
  %Inh: 0%
YES
  %Inh: 0%
YSK1
  %Inh: 0%
YSK4
  %Inh: 0%
ZAK
  %Inh: 0%
ZAP70
  %Inh: 0%
p38-alpha
  %Inh: 0%
p38-beta
  %Inh: 0%

## COc1cccc(-n2cnc3c(N)ncnc32)c1 [SKF-97416]
YANK1
  %Inh: 4%
YANK2
  %Inh: 0%
YANK3
  %Inh: 1%
YES
  %Inh: 0%
YSK1
  %Inh: 0%
YSK4
  %Inh: 45%
ZAK
  %Inh: 42%
ZAP70
  %Inh: 25%
p38-alpha
  %Inh: 0%
p38-beta
  %Inh: 22%

## CCCC(=O)Nc1n[nH]c2ncc(-c3cccc4ccccc34)cc12 [SB-642057]
YANK1
  %Inh: 0%
YANK2
  %Inh: 6%
YANK3
  %Inh: 42%
YES
  %Inh: 9%
YSK1
  %Inh: 8%
YSK4
  %Inh: 57%
ZAK
  %Inh: 54%
ZAP70
  %Inh: 0%
p38-alpha
  %Inh: 14%
p38-beta
  %Inh: 4%

## Fc1cccc(CSc2nnc(-c3ccc4c(c3)CCO4)o2)c1
YANK1
  %Inh: 16%
YANK2
  %Inh: 12%
YANK3
  %Inh: 0%
YES
  %Inh: 8%
YSK1
  %Inh: 0%
YSK4
  %Inh: 20%
ZAK
  %Inh: 0%
ZAP70
  %Inh: 0%
p38-alpha
  %Inh: 0%
p38-beta
  %Inh: 16%

## COc1ccc(-n2cnc3c(N)ncnc32)cc1 [SKF-97236]
YANK1
  %Inh: 0%
YANK2
  %Inh: 10%
YANK3
  %Inh: 0%
YES
  %Inh: 0%
YSK1
  %Inh: 0%
YSK4
  %Inh: 34%
ZAK
  %Inh: 15%
ZAP70
  %Inh: 0%
p38-alpha
  %Inh: 0%
p38-beta
  %Inh: 21%
